# According to PubChem BioAssay AID602475 (National Center for Advancing Translational Sciences (NCATS), 2012):
# Records with an inconclusive call do not appear. Where a call stands in place of a potency, no number is given. The source made the active and inactive calls. The call rests on the fitted dose curve; in most records, active means well fitted inhibition curve with a large enough effect; inconclusive means small, poorly fitted or top-dose-only effect; inactive means no such curve, though single readings can be large or run the other way.
# Molecular target: Luciferin 4-monooxygenase (Photinus pyralis) (UniProt P08659)
# Sequence (P08659 whole entry, looked up): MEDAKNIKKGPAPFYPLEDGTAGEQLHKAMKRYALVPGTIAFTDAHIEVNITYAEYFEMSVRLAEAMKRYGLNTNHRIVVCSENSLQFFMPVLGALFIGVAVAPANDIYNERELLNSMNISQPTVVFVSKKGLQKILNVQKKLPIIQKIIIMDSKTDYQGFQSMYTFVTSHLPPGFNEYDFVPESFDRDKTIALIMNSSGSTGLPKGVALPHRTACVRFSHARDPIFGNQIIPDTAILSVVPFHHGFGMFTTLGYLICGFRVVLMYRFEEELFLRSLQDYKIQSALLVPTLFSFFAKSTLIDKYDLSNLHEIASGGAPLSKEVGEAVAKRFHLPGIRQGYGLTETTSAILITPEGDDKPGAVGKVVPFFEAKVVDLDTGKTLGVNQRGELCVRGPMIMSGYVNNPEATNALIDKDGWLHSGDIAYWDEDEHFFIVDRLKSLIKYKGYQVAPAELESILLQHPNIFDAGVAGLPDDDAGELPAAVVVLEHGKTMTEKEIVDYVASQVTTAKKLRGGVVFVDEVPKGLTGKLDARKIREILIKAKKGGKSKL
# Test: FLuc inhibitory activity for the follow-up compounds in a biochemical assay with an in-house formulation of detection reagent
# In short: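 Purified P. pyralis luciferase (10 nM) in 50 mM Tris acetate, compounds titrated 12-point from ~25uM to 0.1nM. In-house detection reagent added (450uM ATP, 1mM D-luciferin, 500uM coenzyme A, 5mM DTT, 1% Triton-X100); luminescence imaged.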
compound,measurement,value
O=C(O)c1cccc(NC(=O)c2ccccc2NC(=O)c2ccccc2F)c1,Potency,inactive
